KCNQ2 inh = rat KCNQ2 potassium channel inhibitors, primary screen, cell-based, CHO-K1, FluxOR thallium flux, B-score. B-score at 10 µM. Potassium voltage-gated channel subfamily KQT member 2 (Rattus norvegicus), O88943. 1.1% of 310,000 active. 20 min; hits give low values;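 active = fluorescence ratio B-score at most minus 3 library SDs, with starting brightness B-score within 2 library SDs, cut at about -5.5 in these data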
Target sequence (O88943 whole entry, looked up): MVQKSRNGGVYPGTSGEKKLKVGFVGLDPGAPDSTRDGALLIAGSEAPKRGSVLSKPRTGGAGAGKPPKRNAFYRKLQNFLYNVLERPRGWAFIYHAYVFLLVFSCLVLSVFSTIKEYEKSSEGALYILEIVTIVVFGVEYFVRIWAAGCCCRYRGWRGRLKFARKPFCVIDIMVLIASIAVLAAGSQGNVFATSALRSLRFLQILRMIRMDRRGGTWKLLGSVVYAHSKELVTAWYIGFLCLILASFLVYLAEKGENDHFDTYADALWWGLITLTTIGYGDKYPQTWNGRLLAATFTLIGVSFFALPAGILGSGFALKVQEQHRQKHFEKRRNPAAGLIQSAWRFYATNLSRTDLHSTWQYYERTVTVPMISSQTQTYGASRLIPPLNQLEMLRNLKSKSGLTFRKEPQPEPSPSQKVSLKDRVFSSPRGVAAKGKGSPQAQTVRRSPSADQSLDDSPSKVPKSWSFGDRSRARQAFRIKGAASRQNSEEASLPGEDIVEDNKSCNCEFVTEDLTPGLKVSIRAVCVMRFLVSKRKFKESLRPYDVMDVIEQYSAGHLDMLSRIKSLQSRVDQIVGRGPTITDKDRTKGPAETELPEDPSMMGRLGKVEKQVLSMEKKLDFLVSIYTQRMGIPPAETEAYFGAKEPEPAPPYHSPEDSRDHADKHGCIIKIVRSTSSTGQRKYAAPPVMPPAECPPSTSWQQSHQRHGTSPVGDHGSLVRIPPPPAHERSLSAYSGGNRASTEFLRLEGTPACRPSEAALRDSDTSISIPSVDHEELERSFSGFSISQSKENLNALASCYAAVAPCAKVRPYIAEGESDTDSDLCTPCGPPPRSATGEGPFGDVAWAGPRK
KCNQ2 pot = potentiators of rat KCNQ2 potassium channel | CHO-K1 KCNQ2, FluxOR thallium flux fluorescence; hits give high values | B-score at 10 µM | 0.54% of 310,000 active | AID 2239, 2010;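 active = fluorescence ratio B-score at least 3 SD of library B-scores, with initial fluorescence B-score within 3 of them, cut at about 5.3 in these data; same plate scores as AID 2156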;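 also: B-score of peak minus minimum over baseline fluorescence ratio after K+ and Tl+ stimulus; positive B-score means potentiation of KCNQ2 with more thallium influx and brighter signal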
KCNQ2 block conf = rat KCNQ2 potassium channel inhibitors, confirmation, cell-based, thallium flux; shares compounds with KCNQ2 inh; KCNQ2-expressing cells, inhibition; hits give low values; 57% of 1,000 active; activity change, negative = inhibition, % at 10 µM;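 also: 0% = vehicle wells and values are ratio percent relative to vehicle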
KCNQ1 spec = human KCNQ1 channel inhibition, counter-screen for KCNQ2 inhibitor project, cell-based, FluxOR thallium flux. shares compounds with KCNQ2 inh. KCNQ1-expressing cells, FluxOR thallium flux fluorescence; hits give low values. activity change, negative = inhibition, % at 10 µM. 15% of 1,000 active. AID 493026, 2011;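 active = activity change at least 3 SD of negative controls below their mean in both duplicate wells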;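 also: CHO cells stably transfected with KCNQ1 and depolarized by potassium stimulus; peak minus minimum fluorescence over baseline after thallium addition; 0% = vehicle negative control and -100% = blank without thallium stimulus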
CHO Tl ctr = thallium flux change in parental CHO cells, counter-screen for KCNQ2 inhibitor project; shares compounds with KCNQ2 inh; hits give low values; activity change, % at 10 µM; 14% of 1,000 active; AID 493029, 2011;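 also: 0% = vehicle negative controls with stimulus buffer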
KCNQ2 patch conf = rat KCNQ2 channel inhibitors, confirmation, cell-based, automated patch clamp, single concentration | 49% of 550 active | KCNQ2-expressing cells, automated patch clamp current | calls only at 10 µM | shares compounds with KCNQ2 inh
* hit, by the source's call; i = inactive; x = no result given; + = active, no number. Rows were chosen to be rich in hits. Some 1.6% of all compounds tested hit in one or more screens of this group. Unless noted, no rule for the calls is given here.

SMILES	KCNQ2 inh	KCNQ2 pot	KCNQ2 block conf	KCNQ1 spec	CHO Tl ctr	others
O=C(O)C1Cc2c([nH]c3ccccc23)C(c2ccc3c(c2)OCO3)N1 (configuration not stated)	i	x	x	x	x
Cc1cccc(N(C(=O)c2snc(C(N)=O)c2N)C(C(=O)NCC2CCCO2)c2ccc3ncccc3c2)c1 (configuration not stated)	i	0.02	x	x	x
Cc1ccc(S(=O)(=O)CCC(=O)c2ccc(F)cc2)cc1	i	x	x	x	x
O=C(O)c1cccc(-n2nnnc2SCc2ccccn2)c1	i	x	x	x	x
CCOC(=O)N1CCN(C(=O)/C(=C/c2ccc(Br)cc2)NC(=O)c2ccc(OC)cc2)CC1	i	x	x	x	x
CC(=O)c1cccc(NC(=O)C(C)OC(=O)c2cccc(-n3cnnn3)c2)c1 (configuration not stated)	i	0.66	x	x	x
CCc1nc(SCC(=O)N2c3ccccc3CC2C)c2c(C)c(C)sc2n1 (configuration not stated)	-6.7*	-6.7	-20%*	i	i	KCNQ2 patch conf=i
N#Cc1nc(Cc2cccc3ccccc23)oc1N1CCN(c2ccccc2)CC1	i	x	x	x	x
CC(=O)c1csc(COc2ccc(Cl)cc2)n1	i	0.71	x	x	x
CCc1ccc(CNC(=O)CCC(=O)N2Cc3cccc(OC)c3Oc3ncccc32)cc1	i	0.41	x	x	x
Cc1sc(NC(=O)c2ccco2)c(C(c2cccnc2)N2CCN(c3ccc(F)cc3)CC2)c1C (configuration not stated)	-10*	-10	-29%*	i	i	KCNQ2 patch conf=i
CCOC(=O)c1c(NC(=O)CS(=O)(=O)c2cn(CC)c3ccccc23)sc2c1CCCC2	-11*	-11	-36%*	i	i	KCNQ2 patch conf=+
O=S(=O)(c1ccc(N2CCC(c3ccc(Cl)cc3)=N2)cc1)N(CCO)CCO	i	1.8	x	x	x
CCOC(=O)c1nnc(-c2ccc(C)cc2)nc1Oc1ccccc1Cl	i	x	x	x	x
Cc1ccc(N2C(=O)c3ccccc3C2Nc2ccccc2)nc1 (configuration not stated)	i	x	x	x	x
COc1ccc(N(C)S(=O)(=O)c2cccc(C(=O)Nc3cc(OC)ccc3OC)c2)cc1	i	x	x	x	x
COc1ccccc1Nc1nc(N)nc(CN2CCN(Cc3ccccc3)CC2)n1	-9.9*	-9.9	-18%*	i	i	KCNQ2 patch conf=i
Cc1ccc(-c2cc(C(=O)Nc3ccccc3C)c3ccccc3n2)o1	-10*	-10	-40%*	i	i	KCNQ2 patch conf=+
CC12CN(S(=O)(=O)c3ccccc3)CC(C)(CN(S(=O)(=O)c3ccccc3)C1)C2	i	x	x	x	x
O=C(NCCC(=O)N1CCC2(CC1)NCCc1[nH]cnc12)c1cccc(Br)c1	i	1.1	x	x	x
CCOC(=O)N1CCN(c2nc3ccccc3nc2C(C#N)C(=O)NCCc2ccccc2)CC1 (configuration not stated)	-8.7*	-8.7	i	i	i
Fc1ccc(C(c2ccc(F)cc2)N2CCN(C/C=C/c3ccccc3)CC2)cc1	-8.6*	-8.6	i	i	i
C=CCn1c(=O)c(C(=O)NCc2ccccc2Cl)c(O)c2ccccc21	-7.1*	-7.1	i	i	i
Cn1ncc(Cl)c1C(=O)N1CCN(S(=O)(=O)c2ccc(Cl)s2)CC1	i	x	x	x	x
CC(C)C(=O)Nc1ccc2c(c1)nc(CCN1CCN(c3ccccn3)CC1)n2C	i	x	x	x	x
SMILES	KCNQ2 inh	KCNQ2 pot	KCNQ2 block conf	KCNQ1 spec	CHO Tl ctr	others
Cc1cc(C)cc(NC(=O)c2ccc(Cn3nc(C)c(Cl)c3C)o2)c1	i	x	x	x	x
CCn1c(SC(C)C(=O)NC2CCCc3ccccc32)nnc1-c1cccs1 (configuration not stated)	-8.4*	-8.4	i	i	i
CC(C)(Oc1ccc(Cl)cc1)C(=O)N1CCN(c2ccccn2)CC1	-7.4*	-7.4	i	i	i
Cc1cc(C)c2nc(N3CCCN(C(=O)c4cnccn4)CC3)c(C#N)cc2c1	i	x	x	x	x
Cc1ccc2c(C)c(C(=O)N3CCN(c4ncccn4)CC3)oc2c1C	-8.6*	-8.6	-29%*	i	i	KCNQ2 patch conf=+
CCCNC(=S)N1CCC(NC(=O)C2CCCCC2)CC1	i	0.41	x	x	x
Cn1ccnc1Sc1ccccc1[N+](=O)[O-]	i	x	x	x	x
COCCCN(C(=S)Nc1cc(Cl)cc(Cl)c1)C(C)c1ccccn1 (configuration not stated)	-8.5*	-8.5	i	i	i
Cc1ccc(CN2CCC(c3cc(-c4ccc(Cl)cc4)n[nH]3)CC2)cc1	i	x	x	x	x
CCCNC(=O)c1ccc(C)c(NC(=O)C2=C(C)OCCS2)c1	i	0.04	x	x	x
Cc1c(Cl)cccc1Nc1ccccc1C(=O)O	i	x	x	x	x
C=CCNC(=O)COC(=O)c1cccnc1Nc1ccccc1F	i	x	x	x	x
O=C(c1cnn2c(C(F)(F)F)cc(-c3ccco3)nc12)N1CCCCCC1	i	0.19	x	x	x
Cc1nn(C(C)C(=O)NCc2ccccc2Cl)c(=O)c2c1sc1ccccc12 (configuration not stated)	-7.8*	-7.8	-32%*	i	i	KCNQ2 patch conf=+
Cc1nn(C)c(Oc2cccc(Cl)c2)c1C#N	i	x	x	x	x
Cc1cc2c(NC3CCCCC3)ncnc2s1	i	1	x	x	x
COc1ccc(-n2c(=O)c3c4c(sc3n(CC(=O)Nc3cc(C)[nH]n3)c2=O)CCCC4)c(OC)c1	-6.7*	-6.7	i	i	i
Cc1ccc(/C(N)=N/OC(=O)N2c3ccccc3Sc3ccccc32)cc1	-8.5*	-8.5	-26%*	i	i	KCNQ2 patch conf=+
Cc1cccc(/C(N)=N/OC(=O)N2c3ccccc3Sc3ccccc32)c1	-6.8*	-6.8	i	i	i
CC1(C)CCCN(C(=O)N2c3ccccc3Sc3ccccc32)C1	-8.6*	-8.6	i	i	i
CCOC(=O)N1CCN(C(=O)CN(c2cccc(OC)c2)S(C)(=O)=O)CC1	i	x	x	x	x
Cc1csc2nc(CSc3ccc(Cl)cc3)cn12	-11*	-11	-38%*	-43%*	-35%*	KCNQ2 patch conf=+
CC(=O)OCCN(CCCn1c(-c2ccncc2)nc2ccccc21)c1nc(CN2CCCCC2)cs1	i	x	x	x	x
COCCCNC(=O)Cn1cnc2sc(C)c(S(=O)(=O)N3CC(C)CC(C)C3)c2c1=O (configuration not stated)	i	0.09	x	x	x
Cc1ccc(N(C(=O)CS(=O)CC(=O)Nc2ccc(F)cc2)C(C)C(=O)NC(C)(C)C)cc1 (configuration not stated)	i	x	x	x	x
COc1ccc(Cl)cc1N1C(=NC(=O)C2CCCCC2)SC2CS(=O)(=O)CC21 (configuration not stated)	i	0.94	x	x	x
